Data as given in the supplement of paper PMC10646978.
± gives the standard deviation.

How the values were obtained:
Settings in all cases: modulator concentration 10 µM
[1] = test system: RAW-Dual (murine macrophage reporter line); experiment: NF-kB reporter (SEAP) activity fold change vs agonist alone; higher = enhanced NF-kB activity
In short: (§1)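 Compound reached 10 μM final in each well by pin transfer, onto RAW-Dual murine macrophage reporter cells seeded at 50 000 per well in 384-well plates. After 1 hour at 37 °C, the cells were stimulated overnight with a PRR agonist. SEAP in the supernatant was read with QUANTI-Blue at 620 nm absorbance for NF-κB, and Lucia luciferase was read with QUANTI-Luc luminescence for IRF. Each signal was turned into fold change against the mean agonist-only control on the same plate, and two replicate plates were averaged with propagated errors.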

[2] = test system: RAW-Dual (murine macrophage reporter line); experiment: IRF reporter (Lucia luciferase) activity fold change vs agonist alone; higher = enhanced IRF activity
In short: as §1

[3] = test system: RAW-Dual (murine macrophage reporter line); experiment: viability score (confluency relative to resting cells, overnight) (fraction); higher = more viable, active = viable (0.7 or more)
In short: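 In 384-well plates, RAW-Dual macrophages received compound at a final 10 μM overnight. Two confluency masks were then made with IncuCyte software from IncuCyte images of all imaged wells. The viability score is defined as confluency relative to resting cells. Passing the cutoff required both masks to lie above 70% of resting cells.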

[4] = agonist: CpG ODN 1826 0.5 ug/mL

| SMILES | NF-kB reporter [1, 4] | NF-kB reporter ([1]; agonist: LPS 0.1 ug/mL) | NF-kB reporter ([1]; agonist: MPLA […]) | IRF reporter ([2]; agonist: 3'3'-cGAMP 10 ug/mL) | IRF reporter ([2]; agonist: LPS 0.1 ug/mL) | IRF reporter ([2]; agonist: MPLA […]) | viability score [3] |
| --- | --- | --- | --- | --- | --- | --- | --- |
| COCCN1CCC(NC(=O)c2cccc3ccccc23)CC1 | 1.16 ± 0.099 | 1.06 ± 0.096 | 0.958 ± 0.039 | 0.992 ± 0.083 | 1.02 ± 0.072 | 1.04 ± 0.12 | 0.998 (active) |
| O=[N+]([O-])c1ccc(Cl)c(C=Nc2cccc3c(N=Cc4cc([N+](=O)[O-])ccc4Cl)cccc23)c1 | 0.841 ± 0.047 | 1.07 ± 0.078 | 0.988 ± 0.086 | 0.816 ± 0.05 | 1.56 ± 0.1 | 1.26 ± 0.13 | 1 (active) |
| CCN(CC)c1ccc(-c2noc(CN3CCSCC3)n2)cn1 | 0.986 ± 0.055 | 1.15 ± 0.099 | 0.902 ± 0.041 | 0.983 ± 0.059 | 1.15 ± 0.14 | 1.13 ± 0.37 | 1.01 (active) |
| CN1CCN(C(=O)CN2C(=O)c3cccc4cccc(c34)C2=O)CC1 | 0.881 ± 0.082 | 0.981 ± 0.061 | 0.88 ± 0.091 | 0.971 ± 0.026 | 1.21 ± 0.19 | 0.967 ± 0.26 | 1.01 (active) |
| Cc1cc(CCNS(=O)(=O)c2cccc(C(F)(F)F)c2)nn1C | 0.898 ± 0.068 | 0.995 ± 0.1 | 0.988 ± 0.06 | 0.96 ± 0.06 | 0.961 ± 0.097 | 1 ± 0.23 | 1 (active) |
| O=c1ccn([C@@H]2O[C@H](CO)[C@@H](O)[C@H]2O)c(=O)[nH]1 | 1.05 ± 0.087 | 0.912 ± 0.045 | 1.05 ± 0.059 | 1.09 ± 0.066 | 0.985 ± 0.032 | 0.919 ± 0.1 | 0.998 (active) |
| Cc1cc(NC(=O)c2ccoc2COc2ccccc2)no1 | 1.17 ± 0.063 | 1.08 ± 0.093 | 1.32 ± 0.071 | 1.21 ± 0.061 | 1.21 ± 0.23 | 1.46 ± 0.38 | 0.962 (active) |
| Fc1ccc(Nc2nc(NN=Cc3c[nH]nc3-c3ccccc3)nc(N3CCOCC3)n2)cc1 | 0.537 ± 0.044 | 0.981 ± 0.071 | 2.12 ± 0.2 | 1 ± 0.1 | 1.57 ± 0.21 | 2.78 ± 0.4 | 0.875 (active) |
| O=C(COc1ccccc1)N1CCCC1Cn1nccn1 (centres undefined) | 0.962 ± 0.09 | 0.951 ± 0.077 | 0.923 ± 0.1 | 0.904 ± 0.049 | 1.17 ± 0.1 | 1.06 ± 0.25 | 0.975 (active) |
| C[C@@H](Oc1cc(-c2cnn(C3CCNCC3)c2)cnc1N)c1c(Cl)ccc(F)c1Cl | 0.149 ± 0.026 | 0.423 ± 0.2 | 1.47 ± 0.12 | 0.0546 ± 0.0028 | 0.165 ± 0.074 | 0.128 ± 0.02 | 0.0221 (inactive) |
| O=C(CN1CCN(c2ccccc2F)C1=O)N1CCCC(Oc2ccncn2)C1 (centres undefined) | 0.874 ± 0.21 | 0.941 ± 0.052 | 0.992 ± 0.092 | 0.507 ± 0.025 | 0.968 ± 0.15 | 1.13 ± 0.27 | 0.547 (inactive) |
| Cc1cccc(NC(=O)Cc2nnc(NC(=O)Nc3ccc(F)cc3)s2)c1 | 1.02 ± 0.11 | 1.03 ± 0.059 | 0.917 ± 0.055 | 1 ± 0.051 | 1.53 ± 0.12 | 1.11 ± 0.15 | 1.01 (active) |
